Laboratory results taken from ChEMBL document CHEMBL1157539, “Thousands of chemical starting points for antimalarial lead identification” (Nature, 2010).

What was measured:
Type in all cases: functional
Plasmodium falciparum [1] = assay: GSK_TCMDC: Inhibition of Plasmodium falciparum 3D7 in whole red blood cells, using parasite LDH activity as an index of growth. Test compounds present at 2uM
Plasmodium falciparum [2] = assay: GSK_TCMDC: Inhibition of Plasmodium falciparum Dd2 in whole red blood cells, using parasite LDH activity as an index of growth. Test compounds present at 2uM
HepG2 = assay: GSK_TCMDC: Percent inhibition of human HepG2 cell line. Test compounds present at 10uM.

SMILES | Inhibition (Plasmodium falciparum [1]) [%] | Inhibition (Plasmodium falciparum [2]) [%] | Inhibition (HepG2) [%]
COc1ccc(S(=O)(=O)NC2CCN(c3ccc(C(F)(F)F)cc3NC(=O)OCC(C)C)CC2)cc1 | 85 | 13 | 19
COc1ccc(-c2cc(NCc3ccc(-n4ccnc4)cc3)nc(Nc3ccccc3)n2)cc1 | 100 | 79 | 8
O=C(O)C(F)(F)F.O=S(=O)(NCCN1CCCC1)c1ccc(-c2cccc(CNC3Cc4ccccc4C3)c2)s1 | 98 | 69 | 57
COc1cc(CCNc2nc(NCc3ccccc3-c3ccccc3)nc(N3CCC(N)CC3)n2)ccc1O.O=C(O)C(F)(F)F | 100 | 70 | 25
CCc1cn2c3c(cc(C(=O)N[C@@H](Cc4cccc(F)c4)[C@H](O)CNC4CCCCC4)cc13)N(C)S(=O)(=O)CC2.O=CO | 99 | 99 | 5
COc1ccc(-c2cccc(NC(=O)c3cccc(C#N)c3)c2)cc1CN1CCCN(C)CC1.O=C(O)C(F)(F)F | 100 | 99 | 22
CC(C)(C)c1ccc(CN2CCC(CNC(=O)c3cc(-c4cccc(F)c4)cs3)C2)cc1.O=C(O)C(F)(F)F (stereo not given) | 100 | 55 | 32
Cc1ccccc1-c1cc(=O)c2cc(NC(=O)c3cccs3)ccc2o1 | 96 | 95 | 22
CCC(=O)Nc1cc(=O)[nH]c2nc(-c3ccc(Cl)cc3)nn12 | 84 | 62 | 3
Cn1nc(-c2ccc(S(=O)(=O)N3CCC(CCN4CCC(c5c[nH]c6ccccc56)CC4)CC3)s2)cc1C(F)(F)F | 94 | 22 | 40
